Measurements from PubChem BioAssay (NCATS).
Inconclusive results are not listed. Active and inactive are the calls of the source. Unless noted, calls come from the whole dose curve; as a rule, active = well fitted curve in either direction with a large enough effect (not every such curve was filed as active); inconclusive = small, poorly fitted or top-dose-only effect, or another doubt; inactive = flat fitted curve, though single readings scatter.

Assays:
[1] = target: Lysosomal acid glucosylceramidase (Homo sapiens) (UniProt P04062); assay: Glucocerebrosidase-p2 (AID 348; in the data active = potency below about 10 µM; note: potency is the fitted concentration of half-maximal effect); conditions: purified GBA, blue fluorogenic substrate, 40 min
Lysosomal acid glucosylceramidase (Homo sapiens), sequence (P04062 whole entry, looked up): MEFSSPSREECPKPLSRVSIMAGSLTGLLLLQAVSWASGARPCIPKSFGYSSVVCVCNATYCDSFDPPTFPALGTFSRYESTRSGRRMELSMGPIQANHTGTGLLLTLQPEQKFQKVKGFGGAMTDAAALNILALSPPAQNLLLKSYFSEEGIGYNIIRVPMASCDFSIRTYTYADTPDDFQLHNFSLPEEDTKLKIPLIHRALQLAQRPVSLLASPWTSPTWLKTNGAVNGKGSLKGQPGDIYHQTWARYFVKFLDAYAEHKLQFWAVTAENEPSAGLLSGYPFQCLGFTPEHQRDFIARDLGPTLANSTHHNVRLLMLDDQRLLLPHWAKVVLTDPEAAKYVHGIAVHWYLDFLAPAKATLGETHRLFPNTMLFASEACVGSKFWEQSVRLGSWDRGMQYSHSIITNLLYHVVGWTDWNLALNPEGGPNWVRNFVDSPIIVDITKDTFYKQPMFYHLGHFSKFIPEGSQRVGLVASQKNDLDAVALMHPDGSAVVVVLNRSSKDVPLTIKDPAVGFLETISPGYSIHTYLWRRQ
How it was run: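 Compounds titrated from 0.6 nM upwards against 0.2 nM enzyme in pH 5.9 citric acid/KH2PO4, taurocholate, tween-20; blue fluorogenic substrate 80 uM, 40 min room temperature, stopped and read Ex 365/Em 440 for AC50.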

[2] = AP1 Signaling Pathway (AID 357); conditions: ME-180 AP-1-bla reporter, EGF-induced, beta-lactamase ratio, 5 h; at 7.69 µM (top of the series) unless noted; note: % is set by controls: 0 for no effect and ±100 for the full control effect
How it was run: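 AP-1-bla ME-180 cells with beta-lactamase reporter under AP-1 response element, stimulated with EC50 EGF; compounds titrated, 5 hours at 37 degrees Celsius. CCF4 read at 460/530 nm ratio; positive and negative modulators judged by AC50.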

[3] = NFAT Signaling Pathway (AID 444); conditions: Jurkat NFAT-bla M1, carbachol, beta-lactamase ratio, 5 h; at 7.69 µM (top of the series) unless noted;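 note: carbachol stimulus at about its EC50 of 1 µM final; % is set by controls: 0 for no effect and ±100 for the full control effect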
How it was run: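 Jurkat cells with NFAT-driven β-lactamase reporter and co-expressed M1 receptor, stimulated with carbachol (final 1 uM, ~EC50), compound titration, 5 h at 37 °C. CCF4 loaded 1 h at RT; 460/530 nm ratio gave %activity and AC50.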

[4] = Stat Signaling Pathway (AID 446); conditions: ME-180 (cervical carcinoma) SIE beta-lactamase reporter, IL-6 stimulated, 5 h; at 7.69 µM (top of the series) unless noted;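 note: ME-180 cervical cancer cells given 40 pM IL-6 alongside compound; SIE-controlled beta-lactamase reporter measured as 460/530 nm FRET emission ratio; % is set by controls: 0 for no effect and ±100 for the full control effect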
How it was run: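 IL-6/STAT signaling read in ME-180 cells via an SIE beta-lactamase reporter. Stimulus was 40 pM IL-6 (its AC50) for 5 hrs, so both activation and inhibition register.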

[5] = target: Glucocorticoid receptor (Homo sapiens) (UniProt P04150); assay: GR-GFP Redistribution (AID 450;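 active = compounds whose dose series gives a full or clear partial fitted curve of increased nuclear translocation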; note: potency is the fitted concentration of half-maximal effect); conditions: U2OS GR-GFP nuclear translocation, laser cytometry, 2 h
Glucocorticoid receptor (Homo sapiens), sequence (P04150 whole entry, looked up, the tested form may be a part): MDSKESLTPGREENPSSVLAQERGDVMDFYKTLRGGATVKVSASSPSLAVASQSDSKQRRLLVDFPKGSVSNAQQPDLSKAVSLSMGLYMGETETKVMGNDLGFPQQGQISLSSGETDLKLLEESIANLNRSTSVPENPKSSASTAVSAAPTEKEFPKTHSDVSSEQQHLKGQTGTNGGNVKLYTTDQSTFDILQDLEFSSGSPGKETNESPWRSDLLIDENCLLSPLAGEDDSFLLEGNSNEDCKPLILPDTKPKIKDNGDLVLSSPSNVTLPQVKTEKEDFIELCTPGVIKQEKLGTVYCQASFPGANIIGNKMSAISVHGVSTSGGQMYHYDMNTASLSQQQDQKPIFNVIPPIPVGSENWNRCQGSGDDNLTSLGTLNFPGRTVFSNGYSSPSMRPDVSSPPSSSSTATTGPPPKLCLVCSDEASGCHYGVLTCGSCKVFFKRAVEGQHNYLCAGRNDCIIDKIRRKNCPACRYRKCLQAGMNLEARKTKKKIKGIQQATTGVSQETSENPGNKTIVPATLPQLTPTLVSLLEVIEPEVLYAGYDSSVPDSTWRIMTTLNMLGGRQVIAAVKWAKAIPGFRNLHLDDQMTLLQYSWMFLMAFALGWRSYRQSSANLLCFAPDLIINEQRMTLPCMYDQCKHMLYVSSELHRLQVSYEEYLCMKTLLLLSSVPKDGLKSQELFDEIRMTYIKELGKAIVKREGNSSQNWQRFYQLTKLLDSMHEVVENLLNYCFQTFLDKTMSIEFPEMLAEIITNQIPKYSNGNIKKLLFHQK

[6] = target: Glucocorticoid receptor (Homo sapiens) (UniProt P04150); assay: GR-EFC Redistribution (AID 451; calls by dose curve; note: potency is the fitted concentration of half-maximal effect); conditions: CHO-K1 GR-EFC translocation, beta-gal luminescence, 2 h
How it was run: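 CHO-K1 cells expressing nuclear EA and GR-ED fragments of b-gal; compounds titrated up to 46 uM final, 2 h at 37 C. GR nuclear translocation read as complemented b-gal luminescence after 1 h RT detection.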

[7] = target: Mitogen-activated protein kinase 10 (Mus musculus) (UniProt Q61831); assay: JNK3 AlphaScreen Assay (AID 530); conditions: JNK3 lysate, c-Jun phosphorylation; series mostly up to 11.4 µM;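 note: kinase came from lysate of stimulated human HepG2 cells; signal reports phosphorylation of biotinylated GST-cJun 1-79 at Ser73 with 10 µM ATP; % is set by controls: 0 for no effect and ±100 for the full control effect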
How it was run: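 Pre-activated (IL-1β/TNFα) JNK3 in HepG2 lysates phosphorylates biotin-GST-cJun(1-79), 10 uM ATP; anti-phospho-cJun(Ser73) AlphaScreen read at room temperature, pH 7.6 Tris buffer. Compounds pre-incubated 15 min as titrations.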

[8] = target: 3',5'-cyclic-AMP phosphodiesterase 4B (Homo sapiens) (UniProt Q07343); assay: qHTS Assay for Inhibitors of PDE-IV (AID 607; active = well fitted activation curve with a large enough effect in the main read-out, with a control signal flat, not every such curve was filed as active; note: % of control where 0% means no effect); conditions: HEK293 ACTOne CNG channel cells, membrane potential fluorescence; series mostly up to 22.9 µM
3',5'-cyclic-AMP phosphodiesterase 4B (Homo sapiens), sequence (Q07343 whole entry, looked up): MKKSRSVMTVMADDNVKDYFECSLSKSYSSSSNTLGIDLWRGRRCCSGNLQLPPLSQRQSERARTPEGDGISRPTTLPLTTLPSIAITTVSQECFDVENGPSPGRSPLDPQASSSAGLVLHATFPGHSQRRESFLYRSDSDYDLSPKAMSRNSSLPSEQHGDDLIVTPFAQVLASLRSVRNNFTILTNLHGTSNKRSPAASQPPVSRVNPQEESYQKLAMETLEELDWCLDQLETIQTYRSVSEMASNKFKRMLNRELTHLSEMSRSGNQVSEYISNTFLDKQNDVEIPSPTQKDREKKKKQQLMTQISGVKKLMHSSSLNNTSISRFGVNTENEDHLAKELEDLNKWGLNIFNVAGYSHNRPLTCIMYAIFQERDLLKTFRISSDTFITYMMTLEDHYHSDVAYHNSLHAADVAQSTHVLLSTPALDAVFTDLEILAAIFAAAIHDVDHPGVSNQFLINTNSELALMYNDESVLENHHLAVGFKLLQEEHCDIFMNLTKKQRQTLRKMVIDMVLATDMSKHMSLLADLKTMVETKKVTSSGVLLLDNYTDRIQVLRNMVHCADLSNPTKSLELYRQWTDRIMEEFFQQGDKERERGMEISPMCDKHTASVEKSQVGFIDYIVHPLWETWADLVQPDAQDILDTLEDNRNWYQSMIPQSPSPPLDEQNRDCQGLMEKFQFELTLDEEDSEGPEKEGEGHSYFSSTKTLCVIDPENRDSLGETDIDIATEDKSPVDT
How it was run: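 Live HEK293 cells with a modified cyclic nucleotide-gated (CNG) channel report intracellular cAMP via membrane-potential dye fluorescence (ex 535/em 590 nm). Endogenous PDE-IV was targeted. Compounds were tested at up to 22.9 uM final; RO 20-1724 100 uM served as control.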

O=C(O)/C(Cc1ccc([N+](=O)[O-])cc1)=N/O
inactive: Potency [1] > 11.4 µM | activity change, negative = inhibition [2] 3.45% | activity change, negative = inhibition [3] -0.295% | activity, negative = inhibition [4] 7.71% | Potency [5] > 46 µM | Potency [6] > 9.22 µM | Potency [7] | Potency [8]

O=C(O)/C(Cc1ccnc2ccccc12)=N\O
inactive: Potency [1] > 11.4 µM | activity change, negative = inhibition [2] -9.39% | activity change, negative = inhibition [3] 0.364% | activity, negative = inhibition [4] 4.23% | Potency [5] > 46 µM | Potency [6] > 9.22 µM | Potency [7] | Potency [8]

NC(=O)C[C@@H](N)c1nn[nH]n1
inactive: Potency [1] > 11.4 µM | activity change, negative = inhibition [2] 9.01% | activity change, negative = inhibition [3] 14.8% | activity, negative = inhibition [4] 9.79% | Potency [5] > 46 µM | Potency [6] > 9.22 µM | Potency [7] | Potency [8]

CC(C)[C@H](Nc1ncnc2nc[nH]c12)C(=O)O
inactive: Potency [1] > 11.4 µM | activity change, negative = inhibition [2] 7.63% | activity change, negative = inhibition [3] -3.53% | activity, negative = inhibition [4] -3.88% | Potency [5] > 46 µM | Potency [6] > 9.22 µM | Potency [7] | Potency [8]

NC(N)=N[C@H](CC(=O)O)c1ccccc1
inactive: Potency [1] > 11.4 µM | activity change, negative = inhibition [2] 5.91% | activity change, negative = inhibition [3] 1.32% | activity, negative = inhibition [4] 3.35% | Potency [5] > 46 µM | Potency [6] > 9.22 µM | Potency [7] | Potency [8]

Cc1nc(-c2ccccc2)c(Cc2ccccc2O)c(=O)[nH]1
inactive: Potency [1] > 11.4 µM | activity change, negative = inhibition [2] -9.11% | activity change, negative = inhibition [3] 4.59% | activity, negative = inhibition [4] 0.211% | Potency [5] > 46 µM | Potency [6] > 9.22 µM | Potency [7] | Potency [8]

Cc1cc(=O)[nH]c(/N=C(\N)Nc2ccc(Cl)cc2)n1
inactive: Potency [1] > 11.4 µM | activity change, negative = inhibition [2] -8.26% | activity change, negative = inhibition [3] -9.44% | activity, negative = inhibition [4] -3.21% | Potency [5] > 46 µM | Potency [6] > 9.22 µM | Potency [7] | Potency [8]

CC(CO)(CO)Nc1ncnc2ccccc12
inactive: Potency [1] > 11.4 µM | activity change, negative = inhibition [2] 4.46% | activity change, negative = inhibition [3] 9.62% | activity, negative = inhibition [4] 12.4% | Potency [5] > 46 µM | Potency [6] > 9.22 µM | Potency [7] | Potency [8]

O=C(O)CSc1ccc([N+](=O)[O-])cc1[N+](=O)[O-]
inactive: Potency [1] > 11.4 µM | activity change, negative = inhibition [2] 10.9% | activity change, negative = inhibition [3] -3.03% | activity, negative = inhibition [4] 9.83% | Potency [5] > 46 µM | Potency [6] > 9.22 µM | Potency [7] | Potency [8]

NNS(=O)(=O)c1cc(C(=O)O)cc(C(=O)O)c1
inactive: Potency [1] > 11.4 µM | activity change, negative = inhibition [2] 4.57% | activity change, negative = inhibition [3] 14.9% | activity, negative = inhibition [4] 3.48% | Potency [5] > 46 µM | Potency [6] > 9.22 µM | Potency [7] | Potency [8]

O=C1CSC(=S)N1/N=C\c1ccc(Cl)c([N+](=O)[O-])c1
inactive: Potency [1] > 11.4 µM | activity change, negative = inhibition [2] 1.11% | activity change, negative = inhibition [3] 6.49% | activity, negative = inhibition [4] 1.79% | Potency [5] > 46 µM | Potency [6] > 9.22 µM | Potency [7] | Potency [8]

C[N+](C)([O-])Cc1cc(-c2ccccc2)ccc1O
inactive: Potency [1] > 11.4 µM | activity change, negative = inhibition [2] -2.32% | activity change, negative = inhibition [3] 1.32% | activity, negative = inhibition [4] -3.36% | Potency [5] > 46 µM | Potency [6] > 9.22 µM | Potency [7] | Potency [8]

COC(=O)[C@@H]1C(O)[C@@H](C(=O)OC)[C@H](C)N(C)[C@@H]1C (stereo partly specified)
inactive: Potency [1] > 11.4 µM | activity change, negative = inhibition [2] 3.71% | activity change, negative = inhibition [3] 14.1% | activity, negative = inhibition [4] -1.12% | Potency [5] > 46 µM | Potency [6] > 9.22 µM | Potency [7] | Potency [8]

O=C(O)[C@@H]1CCCN1Cc1cc2ccccc2c2ccccc12
inactive: Potency [1] > 11.4 µM | activity change, negative = inhibition [2] 21.6% | activity change, negative = inhibition [3] 17.3% | activity, negative = inhibition [4] 2.3% | Potency [5] > 46 µM | Potency [6] > 9.22 µM | Potency [7] | Potency [8]

CC(C)[C@@H](C(=O)O)N1C(=O)c2ccccc2C1=O
inactive: Potency [1] > 11.4 µM | activity change, negative = inhibition [2] -2.02% | activity change, negative = inhibition [3] -8.21% | activity, negative = inhibition [4] 2.83% | Potency [5] > 46 µM | Potency [6] > 9.22 µM | Potency [7] | Potency [8]

CC(=O)Nc1cc(CN2CCCCC2)c(O)c2ncccc12
inactive: Potency [1] > 11.4 µM | activity change, negative = inhibition [2] 4.21% | activity change, negative = inhibition [3] -27.8% | activity, negative = inhibition [4] 6.71% | Potency [5] > 46 µM | Potency [6] > 9.22 µM | Potency [7] | Potency [8]

O=C(O)c1cccc(S(=O)(=O)NCCO)c1
inactive: Potency [1] > 11.4 µM | activity change, negative = inhibition [2] 5.38% | activity change, negative = inhibition [3] 3.24% | activity, negative = inhibition [4] -2.13% | Potency [5] > 46 µM | Potency [6] > 9.22 µM | Potency [7] | Potency [8]
